Measured values from the antibiotic and cytotoxicity screens of Wong et al. (2023).
About 3,300 (8.5%) of roughly 39,000 compounds were called active. The full list was thinned out, with actives kept by preference.

What follows are compounds tested on HepG2 (assay: cytotoxicity call (relative viability < 0.9)). Settings: 10 µM.

Compound	cytotoxicity call
Cc1ccc(S(=O)(=O)N(C)C[C@H]2OCCCC[C@@H](C)Oc3ccc(NC(=O)Nc4ccc(F)cc4)cc3C(=O)N([C@@H](C)CO)C[C@H]2C)cc1	active
N=C(N=C(N)N)NCCc1ccccc1	active
C[C@H](CO)N1C[C@H](C)[C@H](CN(C)S(=O)(=O)c2ccc(Cl)cc2)OCCCC[C@H](C)Oc2ccc(NC(=O)Nc3cccc4ccccc34)cc2C1=O	inactive
CNC(=O)C[C@@H]1CC[C@H]2[C@@H](COC[C@H](O)CN2C(=O)c2ccc3c(c2)OCO3)O1	inactive
O=C(C[C@@H]1CC=CC[C@H](NC(=O)OCC2c3ccccc3-c3ccccc32)C(=O)O[C@H](c2ccccc2)CNC1=O)N[C@H](CO)Cc1ccccc1	inactive
COc1ccc(-c2cnc3c(c2)C(=O)N([C@H](C)CO)C[C@H](C)[C@H](CN(C)C(=O)C2CCOCC2)O3)cc1	inactive
COc1ccc(S(=O)(=O)Nc2ccc3c(c2)C(=O)N([C@@H](C)CO)C[C@H](C)[C@H](CN(C)CC2CCCCC2)OCCCC[C@@H](C)O3)cc1	inactive
CC(C)C[C@H](NP(=O)(O)O[C@H]1O[C@@H](C)[C@@H](O)[C@@H](O)[C@@H]1O)C(=O)N[C@H](Cc1c[nH]c2ccccc12)C(=O)O	inactive
CCCNC(=O)N1C[C@@H](O)COC[C@@H]2O[C@@H](CC(=O)NCc3ccncn3)CC[C@H]21	inactive
CSc1cc(-c2ccc(Cl)cc2)nc(-c2cccs2)c1	inactive
CCCNC(=O)N1C[C@@H](O)COC[C@H]2O[C@H](CC(=O)N3CCN(C)CC3)CC[C@@H]21	inactive
C[C@H]1CN([C@@H](C)CO)C(=O)Cc2cc(NC(=O)Nc3ccc(C(F)(F)F)cc3)ccc2O[C@H]1CN(C)Cc1ccc(C(F)(F)F)cc1	active
NCC[C@@H]1CC[C@H](NC(=O)C2CC2)[C@@H](CO)O1	inactive
C[C@H](CO)N1C[C@H](C)[C@H](CN(C)Cc2ccc(Oc3ccccc3)cc2)Oc2ccc(NS(=O)(=O)c3ccccc3)cc2CC1=O	inactive
C[C@@H]1CCCCO[C@H](CN(C)S(=O)(=O)c2ccc(Cl)cc2)[C@@H](C)CN([C@@H](C)CO)C(=O)c2cc(NC(=O)Nc3cccc4ccccc34)ccc2O1	inactive
C[C@@H]1CN([C@@H](C)CO)S(=O)(=O)c2ccc(C#Cc3ccccc3F)cc2O[C@@H]1CN(C)CC1CCOCC1	inactive
CO[C@H]1CN(C)C(=O)c2cc(NS(C)(=O)=O)ccc2OC[C@H](C)N(C(=O)C2CCOCC2)C[C@@H]1C	inactive
O=C1c2ccc3c4c(ccc(c24)C(=O)N1CCCCO)C(=O)N(CCCCO)C3=O	active
Cc1noc(C)c1S(=O)(=O)N(C)C[C@H]1Oc2c(NS(=O)(=O)c3ccccc3)cccc2C(=O)N([C@@H](C)CO)C[C@H]1C	inactive
C[C@@H]1CN([C@@H](C)CO)C(=O)c2cccc(NC(=O)c3ccncc3)c2O[C@@H]1CN(C)Cc1ccc(-c2ccccc2)cc1	inactive
C[C@H](CO)N1C[C@H](C)[C@@H](CN(C)Cc2ccc(C(=O)Nc3ccccc3N)cc2)Oc2c(NC(=O)c3nc4ccccc4s3)cccc2C1=O	active
COc1ccc(-c2coc3cc(O)ccc3c2=O)c(O)c1O	inactive
COc1ccc(S(=O)(=O)Nc2ccc3c(c2)CC(=O)N([C@@H](C)CO)C[C@H](C)[C@@H](CN(C)Cc2ccncc2)O3)cc1	inactive
C[C@@H]1CCCCO[C@@H](CN(C)S(=O)(=O)c2ccccc2)[C@@H](C)CN([C@H](C)CO)C(=O)c2cc(NC(=O)Nc3ccc4c(c3)OCO4)ccc2O1	inactive

Compound	cytotoxicity call
CN(C)C(=O)c1ccc(-c2cccc(-c3nc(C(=O)NCc4ccccc4)cc4c3[C@@H](CCO)N([S@@](=O)C(C)(C)C)C4)c2)cc1	inactive
C[C@@H]1CN([C@H](C)CO)S(=O)(=O)c2ccc(C#CCN(C)C)cc2O[C@H]1CN(C)S(C)(=O)=O	inactive
COc1ccc(CN2C[C@@H](C)[C@H](OC)CN(C)C(=O)c3ccc(NC(=O)c4nc5ccccc5s4)cc3OC[C@H]2C)cc1	inactive
Cc1noc(C)c1NC(=O)Nc1ccc2c(c1)C(=O)N([C@@H](C)CO)C[C@H](C)[C@H](CN(C)Cc1ccc(C(F)(F)F)cc1)OCCCC[C@@H](C)O2	inactive
CC(C)NC(=O)Nc1ccc2c(c1)C(=O)N([C@@H](C)CO)C[C@@H](C)[C@@H](CN(C)C(=O)Nc1ccc(F)cc1)OCCCC[C@@H](C)O2	inactive
COc1ccc(S(=O)(=O)N2C[C@@H](O)COC[C@@H]3O[C@H](CC(=O)NCc4ccc(Cl)c(Cl)c4)CC[C@H]32)cc1	inactive
Cc1noc(C)c1S(=O)(=O)Nc1cccc2c1O[C@@H](CN(C)S(=O)(=O)c1ccccc1)[C@@H](C)CN([C@@H](C)CO)C2=O	inactive
COc1ccc(S(=O)(=O)N(C)C[C@H]2OCCCC[C@@H](C)Oc3ccc(NC(=O)Nc4ccc5c(c4)OCO5)cc3C(=O)N([C@@H](C)CO)C[C@@H]2C)cc1	active
C[C@@H]1CN([C@@H](C)CO)C(=O)c2cccc(NC(=O)Nc3ccc(C(F)(F)F)cc3)c2O[C@H]1CN(C)C(=O)Nc1ccc2c(c1)OCO2	inactive
O=C(C[C@@H]1CC[C@@H]2[C@H](COC[C@H](O)CN2S(=O)(=O)c2ccc(Cl)cc2)O1)NCCN1CCCCC1	inactive
C[C@H]1CCCCO[C@H](CN(C)C(=O)Nc2ccc3c(c2)OCO3)[C@@H](C)CN([C@@H](C)CO)C(=O)c2cc(NS(=O)(=O)c3cccs3)ccc2O1	inactive
CCCNC(=O)c1cc2c(c(-c3cccc(-c4cccc(F)c4)c3)n1)[C@@H](CCO)N([S@](=O)C(C)(C)C)C2	inactive
COc1ccc(CN(C)C[C@@H]2Oc3ccc(NC(=O)CCCN(C)C)cc3C(=O)N([C@H](C)CO)C[C@H]2C)cc1	inactive
C[C@H]1CN([C@@H](C)CO)C(=O)c2cc(NC(=O)Nc3ccc4c(c3)OCO4)ccc2O[C@@H]1CN(C)C(=O)Nc1ccc(C(F)(F)F)cc1	inactive
C[C@@H]1CCCCO[C@@H](CN(C)C(=O)c2ccncc2)[C@H](C)CN([C@H](C)CO)C(=O)c2cc(NS(C)(=O)=O)ccc2O1	inactive
Cc1ccc(-c2ccc3c(c2)O[C@@H](CN(C)C(=O)NC(C)C)[C@H](C)CN([C@@H](C)CO)S3(=O)=O)cc1	inactive
CN1CCN(C(=O)C[C@@H]2CC[C@@H]3[C@@H](COc4ccc(NC(=O)c5cscn5)cc4C(=O)N3C)O2)CC1	inactive
COc1ccc(NC(=O)N(C)C[C@H]2OCCCC[C@H](C)Oc3ccc(NC(=O)Nc4ccccc4)cc3C(=O)N([C@@H](C)CO)C[C@H]2C)cc1	inactive
C[C@H](CO)N1C[C@H](C)[C@@H](CN(C)C(=O)NC2CCCCC2)Oc2c(NC(=O)c3cnccn3)cccc2C1=O	inactive
Nc1cnc(Cl)nc1N	inactive
Cc1noc(C)c1NC(=O)N(C)C[C@@H]1OCCCC[C@@H](C)Oc2ccc(NC(=O)Nc3ccc(C(F)(F)F)cc3)cc2C(=O)N([C@H](C)CO)C[C@@H]1C	inactive
COc1ccc(S(=O)(=O)N(C)C[C@@H]2Oc3ccc(NC(=O)NC(C)C)cc3CC(=O)N([C@@H](C)CO)C[C@@H]2C)cc1	inactive
C[C@H](CO)N1C[C@H](C)[C@H](CN(C)Cc2ccc(Cl)c(Cl)c2)OCc2ccccc2-c2c(n(C)c3ccccc23)C1=O	active
C[C@H](CO)N1C[C@H](C)[C@H](CN(C)S(C)(=O)=O)Oc2cc(-c3ccc(F)cc3)ccc2S1(=O)=O	inactive

Compound	cytotoxicity call
CC(=O)Oc1ccc(-c2cc(=O)c3c(OC(C)=O)cc(OC(C)=O)cc3o2)cc1	inactive
CCOC(=O)[C@H]1C/C=C/C[C@H](C(=O)OCC)C(=O)O[C@H]2[C@@H](OC)O[C@H](CO)[C@@H](OC(=O)c3ccc(Br)cc3)[C@@H]2OC1=O	inactive
COCCOC(=O)N1C(=O)[C@@]2(c3ccccc31)[C@H](C(=O)Nc1nc3ccccc3s1)[C@H]1C(=O)O[C@H](c3ccccc3)[C@H](c3ccccc3)N1[C@@H]2c1ccccc1OCCO	inactive
C[C@H](CO)N1C[C@H](C)[C@@H](CN(C)C(=O)Nc2ccc(C(F)(F)F)cc2)OCCCC[C@H](C)Oc2ccc(NS(=O)(=O)c3cccs3)cc2C1=O	active
C[C@@H]1CN([C@H](C)CO)C(=O)c2cccc(NC(=O)Nc3ccccc3)c2O[C@@H]1CN(C)Cc1ccc(Cl)c(Cl)c1	inactive
COc1ccc(S(=O)(=O)N(C)C[C@H]2Oc3c(NC(=O)c4cnccn4)cccc3C(=O)N([C@H](C)CO)C[C@H]2C)cc1	inactive
O=C(C[C@@H]1CC[C@@H]2[C@H](COC[C@@H](O)CN2S(=O)(=O)c2ccc(Cl)cc2)O1)N[C@@H]1CCN(Cc2ccccc2)C1	inactive
C[C@@H]1CCCCO[C@H](CN(C)Cc2ccccc2)[C@H](C)CN([C@@H](C)CO)C(=O)c2cc(NC(=O)NC3CCCCC3)ccc2O1	active
C[C@@H]1CCCCO[C@H](CN(C)Cc2ccccc2)[C@H](C)CN([C@@H](C)CO)C(=O)c2cc(NC(=O)c3ccncc3)ccc2O1	inactive
O=C(CCCCCNC(=O)OCc1ccc(CO[C@H]2C[C@@H](c3ccc(C(F)(F)F)cc3)C=C(C(=O)N3CCN(Cc4ccccc4)CC3)O2)cc1)NO	inactive
Cc1cc(Oc2ccnc3cc(Cl)ccc23)ccc1Cl	inactive
Cc1c(-c2ccccc2)n(C[C@@H](O)CN)c2ccccc12	active
CCCN(CCC)c1cc(N2CCCC2)c2ccccc2c1	active
CS(=O)(=O)CCNCc1ccc(-c2ccc3ncnc(Nc4ccc(OCc5cccc(F)c5)c(Cl)c4)c3c2)o1 [listing 1 of 2 here]	active
O=C(O)CCC(=O)N1CC(=O)Nc2ccccc21	inactive
C[C@@H]1CN([C@@H](C)CO)C(=O)c2cc(NC(=O)Nc3cccc4ccccc34)ccc2O[C@@H](C)CCCCO[C@@H]1CN(C)S(=O)(=O)c1ccc(Cl)cc1	inactive
C[C@@H]1CN([C@@H](C)CO)C(=O)c2cccc(NS(C)(=O)=O)c2O[C@@H]1CN(C)S(=O)(=O)c1ccc(Cl)cc1	inactive
COC(=O)c1c(C(=O)OC)c2n(c(=O)c1-c1ccccc1)[C@@H]1c3ccccc3O[C@@](COCc3ccc(OC)cc3)([C@@H]1COC(=O)c1ccccc1)N2C	inactive
COC[C@@H](O)CNc1ncnc2c1CCNCC2	inactive
C[C@H](CO)N1C[C@H](C)[C@@H](CN(C)S(=O)(=O)c2cccs2)Oc2ccc(NC(=O)CCCN(C)C)cc2C1=O	inactive
Cc1ccc(NC(=O)c2ccc(CN3CCN(C)CC3)cc2)cc1Nc1nccc(-c2cccnc2)n1	inactive
CS(=O)(=O)CCNCc1ccc(-c2ccc3ncnc(Nc4ccc(OCc5cccc(F)c5)c(Cl)c4)c3c2)o1 [listing 2 of 2 here]	active
